# According to PubChem BioAssay (Tox21):
# Results filed as inconclusive are left out. Unmarked numbers belong to inactive results. The call rests on the fitted dose curve; in most records, active means well fitted activation curve with a large enough effect in the signal ratio in the repeat runs, with a control signal flat (not every such curve was filed as active); inconclusive means weak or mixed curves; inactive means flat fitted curve, though single readings scatter; the % refers to the signal ratio.
# Assay: qHTS assay for small molecule activators of the heat shock response signaling pathway (AID 743210);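 further: HeLa cells with beta-lactamase reporter driven by heat shock elements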
# Conditions: HeLa HSE-bla reporter, beta-lactamase ratio, 5 h; series mostly up to 62.6 µM; activation: at the top concentration
# Method in brief: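 Following overnight attachment, HSE-bla HeLa cells received test compounds for 5 h at 37 C; beta-lactamase activity was then detected via FRET substrate fluorescence.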
# On the % scale 0 is the no-effect control and ±100 the full control effect.
row,Compound,activation
1,CCC/C=C/CO,-1.31%
2,CC1CN(c2ccccc2)NC1=O (stereo not given),-0.675%
3,C/C(=N\O)[C@@H](C)NCC(C)(C)CN[C@H](C)/C(C)=N/O,1.62%
4,CC(=O)O[C@H]1CC[C@@]2(C)C(=CC[C@@H]3[C@@H]2CC[C@]2(C)C(C(C)=O)=CC[C@@H]32)C1,2.86%
5,CCCC(CCC)(C(=O)OCC)C(=O)OCC,-0.11%
6,CCC(=O)c1ccc2c(c1)N(CCCN(C)C)c1ccccc1S2,-0.0402%
7,CC[C@H]1CC[C@H](NCc2cc3c(cc2OC)[C@H]2C[C@H]2C(=O)N3C)[C@H](c2ccccc2)N1,-1.19%
8,Cc1onc(-c2ccccc2)c1C(=O)Cl,1.11%
9,Cc1c(N)cccc1N,-0.174% [at 81.1 µM]
10,CCCS(=O)c1ccc2nc(NC(=O)OC)[nH]c2c1 (stereo not given),-0.05%
11,Cc1nc(-c2ccccn2)ncc1C(=O)Nn1cc(C)c2cc(F)ccc21,3.46%
12,CC1=NN(c2cc(Cl)c(S(=O)(=O)O)cc2Cl)C(=O)C1N=Nc1ccc(S(=O)(=O)O)cc1 (stereo not given),-0.343%
13,Cc1cn([C@@H]2O[C@H](CO)[C@@H](O)[C@@H]2F)c(=O)[nH]c1=O,-0.4%
14,Nc1ccc2ccccc2c1S(=O)(=O)O,0.877% [at 81.1 µM]
15,COC(=O)/C=C(/C)N,-1.29%
16,O=C(CCCl)NCc1ccccc1,-0.471%
17,CN1CCN(N)CC1,-0.953%
18,CCCCCCn1c(=O)c2c(ncn2C)n(C)c1=O,-0.67%
19,CCCC1CCC(=O)O1 (stereo not given),-0.0687%
20,CCOc1ccc(NS(=O)(=O)c2ccc(N)cc2)nn1,-1.28%
21,Cc1cc(NS(=O)(=O)c2ccc(N)cc2)nc(C)n1,-0.201%
22,CN(C)C(=O)NC1(c2ccccc2)CCN(CCC[C@]2(c3ccc(Cl)c(Cl)c3)CCCN(C(=O)c3ccccc3)C2)CC1,-1.54% [at 29.1 µM]
23,O=C1Nc2ccc([N+](=O)[O-])cc2C1=O,1.29%
24,CCOC(=O)c1cc(=O)c2c(OCC(COc3cccc4oc(C(=O)OCC)cc(=O)c34)OC(=O)[C@@H](N)CCCCN)cccc2o1,-2.12%
25,Cc1nc(N)nc(N)c1-c1ccc(Cl)c(Cl)c1,-2.23%
